The structures appear in SMILES notation. This is part of a sample that, as a whole, favours compounds with a hit. Of some 79,000 tested, about 15% had one in any assay. A number with no mark means an inactive call. Activity calls are given as the source filed them. Rule as the data show it: active = growth inhibition above about 70%; inactive = the rest.

Among the data in PubChem BioAssay (NCI) are growth inhibition values, retold here.

The nature of test [1]: NCI Yeast Anticancer Drug Screen. Data for the rad50 strain (AID 155).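 Also: 0% = growth of vehicle-only cultures of the same strain.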 Particulars: S. cerevisiae rad50 strain growth inhibition, active compounds read high. A digest of the protocol:
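Yeast carrying a defined DNA repair defect were exposed to test compounds, and growth was compared with vehicle-treated controls to give percent inhibition.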

A short description of test [2]: NCI Yeast Anticancer Drug Screen. Data for the mec2-1 strain (AID 157). The conditions noted are these: S. cerevisiae mec2-1 strain, active compounds read high. A digest of the protocol:
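Using mec2-1 yeast: add compound, measure growth, express inhibition versus vehicle-treated cultures.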

Test [3] in a line: NCI Yeast Anticancer Drug Screen. Data for the sgs1 mgt1 strain (AID 161).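 Also: 0% = growth of cultures given vehicle only.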 Particulars: S. cerevisiae sgs1 mgt1 strain, active compounds read high. A digest of the protocol:
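Compounds are added to genetically altered yeast, and growth is compared with cultures given vehicle alone to give percent inhibition.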

Test [4] in a line: NCI Yeast Anticancer Drug Screen. Data for the cln2 rad14 strain (AID 165).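 Also: 0% = growth equal to vehicle treated cultures.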 The conditions noted are these: S. cerevisiae cln2 rad14 strain, active compounds read high. A digest of the protocol: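 Yeast strain cln2 rad14, bearing defects in cell cycle control and DNA repair, serves as the test system; values reflect growth inhibition compared with vehicle.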
The nature of test [5]: NCI Yeast Anticancer Drug Screen. Data for the bub3 strain (AID 167). The conditions noted are these: S. cerevisiae bub3 mutant strain, active compounds read high. A digest of the protocol: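 Compounds were applied to a genetically altered yeast strain carrying a cell-cycle control defect. Growth inhibition was scored against vehicle-treated controls.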
The nature of test [6]: NCI Yeast Anticancer Drug Screen. Data for the mlh1 rad18 strain (AID 175). Particulars: S. cerevisiae mlh1 rad18 strain growth inhibition, active compounds read high. A digest of the protocol: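 Steps: expose repair-defective yeast to compound; measure growth; express inhibition against vehicle-treated controls.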
[7] abbreviates: at 5.0 µM (retest, dose inferred, filed as 0.5).
Setting [8] is: at 50.0 µM (retest, dose inferred, filed as 5.0).

Take `C#CC(CC(C)C)(CC(C)C)OC(=O)Nc1ccccc1`: the growth inhibition in test [1] (setting [7]) was 5%; in test [1] (setting [8]), 95% (active); in test [1] (at 50.0 µM), 97.9% (active); in test [2] (setting [7]) it was 1%; in test [2] (setting [8]) it was 97% (active); in test [2] (at 50.0 µM) it was 97.3% (active). Further, the growth inhibition in test [3] (setting [7]) was 4%; in test [3] (setting [8]) it was 98% (active); in test [3] (at 50.0 µM), 98.1% (active); in test [4] (setting [7]), 3%; in test [4] (setting [8]), 96% (active); in test [4] (at 50.0 µM), 97.7% (active). The growth inhibition in test [5] (setting [7]) is 3%; in test [5] (setting [8]), 94% (active); in test [5] (at 50.0 µM), 97.5% (active); in test [6] (setting [7]) it was -6%; in test [6] (setting [8]), 95% (active); in test [6] (at 50.0 µM), 97.3% (active).

For the compound `COC12C(COC(N)=O)C3=C(C(=O)C(C)=C(N)C3=O)N1CC1C2N1C(=O)/C=C/c1ccccc1` (stereo not given), the growth inhibition was 11% in test [1] (setting [7]); 72% (active) in test [1] (setting [8]); 73.7% (active) in test [1] (at 50.0 µM); 13% in test [2] (setting [7]); 82% (active) in test [2] (setting [8]); 70.7% (active) in test [2] (at 50.0 µM). For the same compound, the growth inhibition was 24% in test [3] (setting [7]); 87% (active) in test [3] (setting [8]); 85.7% (active) in test [3] (at 50.0 µM); 3% in test [4] (setting [7]); 80% (active) in test [4] (setting [8]); 75.7% (active) in test [4] (at 50.0 µM). For the same compound, the growth inhibition was 2% in test [5] (setting [7]); 66% in test [5] (setting [8]); 72.4% (active) in test [5] (at 50.0 µM); 27% in test [6] (setting [7]); 90% (active) in test [6] (setting [8]); 87% (active) in test [6] (at 50.0 µM).

With `c1ccc(-c2nc3nc4ccccc4nc3nc2-c2ccccn2)nc1`, the growth inhibition is -8% in test [1] (setting [7]); 84% (active) in test [1] (setting [8]); 24.9% in test [1] (at 50.0 µM); 4% in test [2] (setting [7]); 92% (active) in test [2] (setting [8]); 0.9% in test [2] (at 50.0 µM). Moreover, the growth inhibition in test [3] (setting [7]) was 8%; in test [3] (setting [8]), 87% (active); in test [3] (at 50.0 µM), 20.6%; in test [4] (setting [7]), -5%; in test [4] (setting [8]), 85% (active); in test [4] (at 50.0 µM), -19.1%. The growth inhibition in test [5] (setting [7]) is -4%; in test [5] (setting [8]) it was 98% (active); in test [5] (at 50.0 µM) it was 50.6%; in test [6] (setting [7]), 14%; in test [6] (setting [8]), 98% (active); in test [6] (at 50.0 µM) it was 22.8%.

As to `O=C(c1ccccc1)c1cn(/N=C\c2ccccc2)c(=O)nc1-c1ccccc1`, the growth inhibition in test [1] (setting [7]) was -3%; in test [1] (setting [8]), 61%; in test [1] (at 50.0 µM), 88.5% (active); in test [2] (setting [7]) it was -13%; in test [2] (setting [8]), 96% (active); in test [2] (at 50.0 µM), 80.2% (active). Also, the growth inhibition was 2% in test [3] (setting [7]); 94% (active) in test [3] (setting [8]); 90.9% (active) in test [3] (at 50.0 µM); 11% in test [4] (setting [7]); 95% (active) in test [4] (setting [8]); 87.4% (active) in test [4] (at 50.0 µM). In addition, the growth inhibition in test [5] (setting [7]) was 16%; in test [5] (setting [8]) it was 97% (active); in test [5] (at 50.0 µM), 89% (active); in test [6] (setting [7]) it was -1%; in test [6] (setting [8]), 95% (active); in test [6] (at 50.0 µM) it was 84.5% (active).

Regarding `O=c1c2ccccc2[nH]c2c1[nH]c1ccccc12`, the growth inhibition was 10% in test [1] (setting [7]); 23% in test [1] (setting [8]); 37% in test [1] (at 50.0 µM); 11% in test [2] (setting [7]); 25% in test [2] (setting [8]); -11.7% in test [2] (at 50.0 µM). Further, the growth inhibition in test [3] (setting [7]) is 5%; in test [3] (setting [8]), 24%; in test [3] (at 50.0 µM), -1.65%; in test [4] (setting [7]), 7%; in test [4] (setting [8]), 11%; in test [4] (at 50.0 µM) it was 83.4% (active). The growth inhibition was 7% in test [5] (setting [7]); 22% in test [5] (setting [8]); -20.6% in test [5] (at 50.0 µM); 12% in test [6] (setting [7]); 28% in test [6] (setting [8]); 19.9% in test [6] (at 50.0 µM).

Take `CN(C)CCCN1c2cc(Cl)ccc2Sc2ccc3ccccc3c21`: the growth inhibition in test [1] (setting [7]) is 3%; in test [1] (setting [8]), 98% (active); in test [1] (at 50.0 µM) it was 99.3% (active); in test [2] (setting [7]), 3%; in test [2] (setting [8]), 99% (active); in test [2] (at 50.0 µM) it was 99.3% (active). The growth inhibition in test [3] (setting [7]) is 3%; in test [3] (setting [8]), 99% (active); in test [3] (at 50.0 µM), 99.2% (active); in test [4] (setting [7]), 2%; in test [4] (setting [8]) it was 96% (active); in test [4] (at 50.0 µM) it was 98.6% (active). In addition, the growth inhibition was 5% in test [5] (setting [7]); 96% (active) in test [5] (setting [8]); 99.5% (active) in test [5] (at 50.0 µM); 28% in test [6] (setting [7]); 98% (active) in test [6] (setting [8]); 99.3% (active) in test [6] (at 50.0 µM).

Consider `CCC(c1ccc(Cl)cc1)C(C#N)c1ccccc1` (stereo not given), for which the growth inhibition in test [1] (setting [7]) is 6%; in test [1] (setting [8]), 40%; in test [1] (at 50.0 µM), 76.7% (active); in test [2] (setting [7]), 7%; in test [2] (setting [8]), 34%; in test [2] (at 50.0 µM), 49.2%. Further, the growth inhibition was 3% in test [3] (setting [7]); 53% in test [3] (setting [8]); 69.4% in test [3] (at 50.0 µM); 2% in test [4] (setting [7]); 3% in test [4] (setting [8]); -0.6% in test [4] (at 50.0 µM). Also, the growth inhibition is 1% in test [5] (setting [7]); 3% in test [5] (setting [8]); 40.4% in test [5] (at 50.0 µM); 7% in test [6] (setting [7]); 30% in test [6] (setting [8]); 59% in test [6] (at 50.0 µM).

Consider `N#Cc1ccc(C(F)(F)F)cc1[N+](=O)[O-]`, for which the growth inhibition is 47% in test [1] (setting [7]); 99% (active) in test [1] (setting [8]); 99% (active) in test [1] (at 50.0 µM); 44% in test [2] (setting [7]); 99% (active) in test [2] (setting [8]); 99.2% (active) in test [2] (at 50.0 µM). Besides, the growth inhibition is 63% in test [3] (setting [7]); 99% (active) in test [3] (setting [8]); 99.4% (active) in test [3] (at 50.0 µM); 20% in test [4] (setting [7]); 99% (active) in test [4] (setting [8]); 98.8% (active) in test [4] (at 50.0 µM). The growth inhibition was 31% in test [5] (setting [7]); 99% (active) in test [5] (setting [8]); 99.2% (active) in test [5] (at 50.0 µM); 37% in test [6] (setting [7]); 99% (active) in test [6] (setting [8]); 99.2% (active) in test [6] (at 50.0 µM).

For the compound `Oc1c(Cl)cc(Cl)cc1C=Nc1cc(C(F)(F)F)ccc1Cl`, the growth inhibition in test [1] (setting [7]) is 76% (active); in test [1] (setting [8]), 100% (active); in test [1] (at 50.0 µM), 91.8% (active); in test [2] (setting [7]), 50%; in test [2] (setting [8]) it was 99% (active); in test [2] (at 50.0 µM), 74.4% (active). Besides, the growth inhibition in test [3] (setting [7]) was 46%; in test [3] (setting [8]), 100% (active); in test [3] (at 50.0 µM) it was 91.7% (active); in test [4] (setting [7]), 8%; in test [4] (setting [8]) it was 76% (active); in test [4] (at 50.0 µM), 55.1%. Moreover, the growth inhibition in test [5] (setting [7]) is 5%; in test [5] (setting [8]), 50%; in test [5] (at 50.0 µM), 77.4% (active); in test [6] (setting [7]), 50%; in test [6] (setting [8]), 99% (active); in test [6] (at 50.0 µM), 85.9% (active).

With `CCCC#CC(O)(C(=O)OC1CCN(C)CC1)C1CCCCC1` (stereo not given), the growth inhibition was 34% in test [1] (setting [7]); 55% in test [1] (setting [8]); 63.5% in test [1] (at 50.0 µM); 36% in test [2] (setting [7]); 53% in test [2] (setting [8]); 45.1% in test [2] (at 50.0 µM). The growth inhibition is 12% in test [3] (setting [7]); 69% in test [3] (setting [8]); 65.9% in test [3] (at 50.0 µM); 41% in test [4] (setting [7]); 55% in test [4] (setting [8]); 53.5% in test [4] (at 50.0 µM). In addition, the growth inhibition in test [5] (setting [7]) was 23%; in test [5] (setting [8]) it was 56%; in test [5] (at 50.0 µM), 58%; in test [6] (setting [7]), 46%; in test [6] (setting [8]) it was 79% (active); in test [6] (at 50.0 µM), 53.5%.
